# Bioassay records (PubChem)
# Sampled rows, rich in hits. Any-hit rate of the full collection: about 5.5%.
# a7 integrin act: qHTS for Activators of Integrin-Mediated Alleviation for Muscular Dystrophy. Potency, µM (doses to about 38.3 µM), without a hit: at the highest dose activation, actives largely listed as activators. 350,000 compounds, 0.064% hits. AID 624291, 2012. alpha7betagal myoblasts, beta-gal FDG fluorescence, 48 h;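 note: 100% = response of the positive control SU9516; nearly all actives have a fitted effect of over 60% in size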
#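 alpha7betagal+/- myoblasts (passage 13, 250/well) treated 48 h at 37C with compounds at 1:260 dilution of DMSO stock. Lysed, then beta-galactosidase activity read as FDG fluorescence (ex 480/em 540) after 30 min, with pre-read for autofluorescence.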
# Mito fusion yeast: qHTS Assay for Small Molecule Inhibitors of Mitochondrial Division or Activators of Mitochondrial Fusion. Potency, µM (highest dose often 46.1 µM), for inactives: at the highest dose growth rescue (activation), most hits filed as activators. S. cerevisiae fusion-defective mutant growth rescue, CellTiterGlo 48 h. AID 485298, 2010. 320,000 compounds, 0.23% hits; note: % of control where 0% means no effect; nearly all actives have a fitted effect of over 45% in size
#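 Temperature-sensitive fusion-defective S. cerevisiae (e.g. fzo1-1, mgm1-5) were grown with compound in YPEG medium (3% ethanol, 3% glycerol) for 48 hours at 37C. Growth rescue was measured as viability by CellTiterGlo luminescence after 10 minutes at ambient.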
# Gal4-VP16 FLuc: VP16 counterscreen qHTS for inhibitors of ROR gamma transcriptional activity | Drosophila S2 Gal4-VP16 UAS-luciferase, luminescence, 20 h | Potency, µM (highest dose often 53.6 µM), inactives show top-dose activity, negative = inhibition, actives largely listed as inhibitors | 310,000 compounds, 3.5% hits | AID 2546, 2010;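 note: Gal4-VP16 expression switched on by copper sulfate through the metallothionein promoter; % is set by controls: 0 for no effect and ±100 for the full control effect; nearly all actives have a fitted effect of over 50% in size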
# RORg inh: qHTS for inhibitors of ROR gamma transcriptional activity; Nuclear receptor ROR-gamma (Mus musculus), P51450; Drosophila S2 Gal4-RORgamma UAS-luciferase reporter, 20 h; Potency, µM (series often up to 53.6 µM), for the others: at the highest dose activity change, negative = inhibition, usual class: inhibitors; 310,000 compounds, 5.4% hits; AID 2551, 2010; note: % is set by controls: 0 for no effect and ±100 for the full control effect; nearly all actives have a fitted effect of over 60% in size
# Target sequence (P51450 whole entry, looked up, the tested form may be a part): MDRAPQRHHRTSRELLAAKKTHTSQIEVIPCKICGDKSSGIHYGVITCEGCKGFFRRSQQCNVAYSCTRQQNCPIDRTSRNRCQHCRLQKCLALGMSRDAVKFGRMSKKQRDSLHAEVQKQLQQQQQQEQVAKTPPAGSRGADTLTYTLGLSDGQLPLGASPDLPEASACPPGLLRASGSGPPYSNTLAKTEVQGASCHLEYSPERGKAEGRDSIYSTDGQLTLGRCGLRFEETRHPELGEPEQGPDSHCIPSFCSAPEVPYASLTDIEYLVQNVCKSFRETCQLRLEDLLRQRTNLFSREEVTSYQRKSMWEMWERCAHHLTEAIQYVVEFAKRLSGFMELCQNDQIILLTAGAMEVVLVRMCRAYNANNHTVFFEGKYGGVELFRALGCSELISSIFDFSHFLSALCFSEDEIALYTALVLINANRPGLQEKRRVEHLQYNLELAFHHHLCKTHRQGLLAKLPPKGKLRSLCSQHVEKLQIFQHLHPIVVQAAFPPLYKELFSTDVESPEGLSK
#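 Luciferase reporter read in Schneider cells carrying Gal4-RORγ (mouse) and UAS-Photinus luciferase; cells given compound 1 h before 700 uM copper sulfate induction, then incubated 20 h at ambient temperature.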
# BCR signal inh: qHTS Assay to Find Inhibitors of Chronic Active B-Cell Receptor Signaling. 340,000 compounds, 0.05% hits. ABC-DLBCL IkBa-CBG/CBR reporter, luminescence ratio, 4 h. Potency, µM (top dose mostly 46.1 µM), without a hit: at the top dose activity change, negative = inhibition, usual class: inhibitors; active = well fitted inhibition curve with a large enough effect in the signal ratio, with a control signal flat, not every such curve was filed as active; inconclusive = small, poorly fitted or top-dose-only effect, or effect the other way, or a change in a side signal; the % refers to the signal ratio;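 note: plate controls were basal doxycycline-induced cells for no effect and cells given 10 µM MG132 for full effect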
#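 Compounds up to 46 uM were incubated four hours with TMD8 cells whose green CBG68 luciferase is fused to IkappaBalpha; red CBR luminescence normalised the signal, and concentration-effect curves were fitted to fusion, red and ratio data.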
# uPA surface inh: qHTS for Inhibitors of Cell Surface uPA Generation; cell surface uPA generation assay, qHTS; Potency, µM (highest dose often 38.3 µM), without a hit: top-dose activity change, negative = inhibition, hits mostly inhibitors; 330,000 compounds, 0.31% hits; AID 540303, 2011; active = well fitted inhibition curve with a large enough effect; inconclusive = small, poorly fitted or top-dose-only effect; inactive = no such curve, though single readings can be large or run the other way; tested in mouse RAW 264.7 cells; note: % is set by controls: 0 for no effect and ±100 for the full control effect; nearly all actives have a fitted effect of over 55% in size
# * hit, by the source's call; u = inconclusive; x = no result given; [ ] = dose if it differs, or a comment. Unless noted, calls come from the whole dose curve; as a rule, active = well fitted curve in the direction sought with a large enough effect; inconclusive = small, poorly fitted or top-dose-only effect, or another doubt; inactive = no such curve, though single readings can be large; an effect the other way counts as inactive or inconclusive. Potency is the fitted concentration of half-maximal effect.
SMILES,a7 integrin act,Mito fusion yeast,Gal4-VP16 FLuc,RORg inh,BCR signal inh,uPA surface inh
Cc1[nH]nc2c1C1(CCN(C(=O)OCc3ccccc3)CC1)C(C#N)=C(N)O2,8.6%,1.3%,u,5.01µM*,u,2.4%
O=C(N/N=C/c1c(Cl)cccc1Cl)c1n[nH]c2c1CCCC2,-9.9%,15.6%,-1.0%,-9.1%,u,-23.4%
S=c1nc(C2CCCCC2)n(-c2ccccc2)[nH]1,7.6%,8.7%,-4.2%,2.82µM*,2.5%,-2.8%
COc1ccc(C(C[N+](=O)[O-])c2c(-c3ccccc3)cc3ccccn23)cc1 (centres undefined),-33.4%,u,-14.8%,-9.7%,2.0%,-12.9%
COc1cc(CNn2c(C)n[nH]c2=S)cc(Br)c1OCc1ccc(F)cc1,9.4%,u,-2.3%,10µM*,-15.2%,-4.5%
NC1(C#Cc2ccc3c(=O)c4ccccc4sc3c2)CCCCC1,-5.1%,x,x,x,u,3.2%
c1ccc2[nH]ccc2c1,x,x,-1.8%,9.0%,x,x
CCOC(=O)CN1C(=O)S/C(=C\c2ccc(-c3ccc(C(=O)O)c(Cl)c3)o2)C1=O,-2.8%,3.9%,9.4%,-24.1%,u,3.9%
CC(C)(C)c1ccc(C(=O)NC(=S)NCc2cccnc2)cc1,-36.8%,x,-10.9%,-5.4%,u,-6.1%
CC(C)[C@H](NC(=O)OC(C)(C)C)c1nnc(S(=O)(=O)Cc2c(F)cccc2Cl)o1,-58.4%,-12.6%,5.01µM*,4.47µM*,u,u
CCOC(=O)c1ccc(N2CCN(c3cc(C)ccc3C)CC2)c(NC(=O)Nc2ccccc2)c1,x,x,x,x,0.2%,x
CCCCN(C)C(=S)Nc1ccc2nc3n(c(=O)c2c1)CCCCC3,-13.0%,0.5%,-13.1%,2.1%,1.2%,-3.4%
Cc1ccc2nc(C)cc(Nc3ccc([N+](=O)[O-])cc3)c2c1,-67.3%,-1.0%,5.01µM*,7.08µM*,-1.9%,-5.0%
CCCCn1c(=O)n(CC(=O)Nc2ccc(OC)c(Cl)c2)c(=O)c2c1nc(CO)n2CCC,-15.0%,-10.7%,-16.2%,-1.7%,u,-1.4%
C=CC[C@@H]1C=C[C@@H](O/N=C2/[C@H]3O[C@@H]3[C@@H](O)[C@H]3[C@H]2CCn2c(=O)n(-c4ccccc4)c(=O)n23)[C@@H](CO)O1,x,x,-4.1%[10 µM],27.3%[10 µM],x,x
Cc1sc2nc(CN3CCOCC3)nc(NS(=O)(=O)c3ccccc3)c2c1C,10.8%,2.4%,10.7%,-11.7%,-11.7%,-4.8%
COc1ccc(-c2n[nH]c(=S)n2/N=C/C=C/c2ccccc2OC)cc1,-3.9%,-3.0%,u,7.08µM*,-7.3%,2.0%
CC(C)c1ccc(NC(=S)NN2C(C)CCCC2C)cc1 (centres undefined),-13.7%,-0.1%,6.31µM*,1.58µM*,-0.5%,0.3%
CCC1(c2ccccc2)NC(=S)N(c2ccc(C)c(C)c2)N1 (centres undefined),31.0%,-9.8%,u,2.82µM*,u,1.3%
CCOC(=O)c1[nH]cnc1C(=O)Nc1ccc([N+](=O)[O-])cc1,-14.0%,-7.3%,-12.2%,-0.3%,u,-2.0%
C#CCOc1ccccc1/C=N/NC(=O)c1ccccc1OCc1ccccc1,10.0%,-1.5%,-7.1%,-17.8%,u,-19.8%
O=C(c1ccccc1)N1CCC(c2nc(-c3ccc(S(=O)(=O)NCC4CCCO4)cc3)no2)CC1 (centres undefined),-37.2%,1.2%,8.91µM*,-43.4%,12.3%,-14.9%
CC(C)(CN1CCc2ccccc2C1)NS(=O)(=O)c1ccc(Cl)cc1,-8.7%,-11.6%,-5.5%,-18.0%,-5.0%,0.1%
COc1ccc(OC)c(CCNC(=O)CC2(CC3=NS(=O)(=O)c4ccccc4N3)CCCC2)c1,0.0%,-0.1%,-0.6%,29.9%,u,1.9%
CC1CSc2ccccc2NC1=S (centres undefined),-13.1%,-7.8%,7.94µM*,7.08µM*,-25.3%,-0.4%
SMILES,a7 integrin act,Mito fusion yeast,Gal4-VP16 FLuc,RORg inh,BCR signal inh,uPA surface inh
COc1ccc(NC(=O)c2ccc(NC(=O)c3cccs3)cc2)cc1,-5.3%,3.0%,u,7.08µM*,u,4.6%
CC(C)(C)OC(=O)N1CCCC(C(=O)Nc2cccc(C(=O)N3CCCCC3)c2)C1 (centres undefined),14.0%,x,x,x,x,14.6%
CC(C)(C)OC(=O)NCCCCCNC(=O)c1nc[nH]c1C(=O)NCC(=O)OCc1ccccc1,-23.0%,x,x,x,u,-2.1%
Fc1ccc(OCc2cc(-c3ccccc3)no2)cc1,-9.5%,4.0%,-4.0%,-2.9%,u,0.8%
Cc1ccsc1/C=N/NC(=O)c1ccc2c(c1)OCCO2,19.1%,3.0%,-89.2%,1.41µM*,u,-8.0%
CCC(CC)c1nnc(NC(=O)c2c(C)nn(Cc3ccccc3Cl)c2C)s1,12.1%,12.1%,u,11.2µM*,-1.8%,1.3%
Cc1ccc(N2CC(NC(=O)c3ccc(S(=O)(=O)N4CCOCC4)cc3)CC2=O)cc1 (centres undefined),x,x,x,x,-4.3%,x
Cc1c(C(=O)Oc2cccc3cccnc23)oc2ccccc12,-46.5%,3.4%,6.31µM*,3.16µM*,u,-1.2%
CN1CCN(c2ncc3nc(-c4cccc(C#N)c4)c(=O)n(Cc4ccc(F)cc4)c3n2)CC1,x,x,20µM*,u,x,x
Cc1occc1C(=O)N/N=C/C=C/c1ccc(N(C)C)cc1,-5.5%,-0.9%,3.16µM*,2.82µM*,u,-27.9%
CCOC(N)=O,x,x,1.4%,1.6%,x,x
COCc1ccc(CN2CCc3c([nH]c4ccccc34)C2C(C)(C)C)o1 (centres undefined),-5.6%,4.3%,u,11.2µM*,-3.6%,2.0%
COc1ccc(CCNC(=O)CSc2nc(C)nc3sccc23)cc1OC,-24.6%,-5.2%,11.2%,2.1%,-3.9%,-2.1%
O=C(NC(=S)Nc1cc(C(F)(F)F)ccc1N1CCOCC1)c1ccco1,-5.8%,-5.5%,11.2µM*,1.41µM*,-12.1%,-9.2%
COC(=O)C1=C(C)NC(C)=C(C(=O)OC)C1c1ccc(-c2cccc([N+](=O)[O-])c2)o1,22.6%,1.3%,-2.5%,0.1%,u,-18.4%
CCOc1ccc(C(=O)Nc2nnc(SCC(=O)NCC3CCCO3)s2)cc1 (centres undefined),-24.6%,3.0%,3.55µM*,u,-0.1%,u
Brc1ccc(-c2nnc(-c3cccc(Br)c3)o2)cc1,-3.7%,2.6%,-21.3%,21.6%,u,3.6%
O=C(NCc1nnc(SCc2ccc(C(F)(F)F)cc2)n1-c1ccccc1)C12CC3CC(CC(C3)C1)C2,16.3%,-10.2%,u,14.1µM*,11.3%,3.6%
O=C(NCc1ccccc1)C1CCCN1C(=O)Nc1ccccc1[N+](=O)[O-] (centres undefined),12.9%,4.6%,14.6%,u,u,23.8%
